# Assay outcomes from PubChem.
# This is a sample that favours compounds with a hit; in the whole collection about 4.6% have one here.
# D1 ag: activates the human D1 dopamine receptor. HEK293 T-REx D1 cells, calcium flux, agonist mode. activation, % at 2 µM. hit rate 1% among 360,000
#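 Agonism was scored from calcium flux recorded over 180 s (1 read/s) after pintool compound addition, following a 10-cycle baseline. Cells were inducible force-coupled HEK293 TREx D1, plated overnight at 30 C and loaded with no-wash calcium dye.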
# TRHR enhancer: allosteric enhancers of human TRH receptor; P34981; TRHR cells, fluo-8 calcium fluorescence, EC20 TRH enhancement; enhancement, % at 2 µM; hit rate 0.66% among 360,000; in the data active = enhancement above about 30%
# Target sequence (P34981 whole entry, looked up): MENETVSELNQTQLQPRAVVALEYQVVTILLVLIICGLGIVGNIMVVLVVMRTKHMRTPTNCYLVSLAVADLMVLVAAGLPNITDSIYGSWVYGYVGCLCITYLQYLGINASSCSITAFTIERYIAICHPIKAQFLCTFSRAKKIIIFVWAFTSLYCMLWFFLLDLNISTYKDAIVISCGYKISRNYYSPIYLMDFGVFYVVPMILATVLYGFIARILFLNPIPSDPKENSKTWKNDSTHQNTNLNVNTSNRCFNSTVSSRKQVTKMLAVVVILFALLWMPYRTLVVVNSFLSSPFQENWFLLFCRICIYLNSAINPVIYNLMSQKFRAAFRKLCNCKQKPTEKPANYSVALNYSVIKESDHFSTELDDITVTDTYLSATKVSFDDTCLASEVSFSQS
#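 TRHR-expressing cells loaded with fluo-8 calcium dye were read kinetically (ex 480/em 530) during compound addition, then stimulated with an EC20 of TRH (10 nM final). Enhancement of the Gq-mediated intracellular calcium response was scored.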
# D1 antag: antagonists of human D1 dopamine receptor; P21728; HEK293 TREx D1 cells, calcium flux, dopamine EC80; active compounds read low; activity change, negative = inhibition, % at 10 µM; hit rate 3.2% among 360,000; AID 504652; in the data active = activity change below about -30%
#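 Tetracycline-induced HEK293 T-REx cells with force-coupled D1 receptor were loaded with a no-wash calcium dye. Compound was added after a 10 s baseline and read kinetically for 180 s; EC80 dopamine was then added and calcium flux followed another 180 s.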
# D1 PAM: enhances dopamine response at the human D1 receptor | HEK293 TREx D1 cells, calcium flux, dopamine EC20 potentiation | potentiation, % at 10 µM | hit rate 0.036% among 360,000; in the data active = potentiation above about 30%
# TRHR agonist: agonists of human TRH receptor. activation, % at 2 µM. P34981. TRHR cells, calcium flux fluo-8, FDSS agonist mode. hit rate 0.18% among 360,000
#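 TRHR-expressing cells, plated overnight in medium with 10% serum, were loaded with fluo-8 calcium dye at room temperature. After a 10 s baseline, library compound was pin-added and calcium release was recorded kinetically (ex 480/em 530) as agonist response.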
# Numbers stand for hits; . = inactive; / = no result given; ! = not active in a repeat. Cut-off read from the data, not from the text of the source, unless noted: active = activation above about 30%; inactive = the rest.
SMILES,D1 ag,TRHR enhancer,D1 antag,D1 PAM,TRHR agonist
CCCCc1ccc(NC(=O)c2cccn(Cc3ccc(Cl)cc3)c2=O)cc1,.,.,.,.,.
COc1ccc2[nH]cc(CCN=C(N)N)c2c1,.,36,.,.,.
COc1ccc2c(c1OC)CN1CCc3cc4c(cc3C1C2)OCO4 (centres undefined),.,.,-80,.,.
CC(Cc1ccccc1)NC(N)=O (centres undefined),.,.,.,.,.
CC(Cc1ccccc1Sc1ccc(O)cc1)N(C)C (centres undefined),.,.,-48,.,.
CCOC(=O)c1[nH]ncc1CN1CCCC(C(=O)c2cccc(Cl)c2)C1 (centres undefined),43,.,.,.,.
Cc1oc(-c2ccc(Cl)cc2)nc1CN1C(=O)CN=C(c2ccccc2)c2ccccc21,.,.,.,.,.
Cc1ccc(-c2nc(CN3C(=O)CN=C(c4ccccc4Cl)c4cc(Cl)ccc43)c(C)o2)cc1,.,.,.,.,.
CCOC(=O)C(O)(c1ccc(NC(=S)NC(=O)c2ccc(Cl)cc2Cl)cc1)C(F)(F)F (centres undefined),44,.,.,.,.
CCN1/C(=C\C=C\C2=[N+](CC)c3ccccc3C2(C)C)C(C)(C)c2ccccc21,204,.,.,.,124
O=C1NC(=S)N(Cc2ccco2)C(=O)/C1=C\c1cccs1,.,51,.,.,.
O=P(Nc1cccc(F)c1)(Oc1ccccc1F)Oc1ccccc1F,.,.,-37,.,.
Nc1cc(Cl)c2nonc2c1[N+](=O)[O-],.,.,-32,.,.
CN1C(=O)C(=Cc2ccc(N3CCOCC3)o2)C(=O)N(C)C1=S,.,.,.,.,.
COc1ccc(-c2nc(CN3C(=O)CN=C(c4ccccc4)c4cc(Cl)ccc43)c(C)o2)cc1,.,.,.,.,.
O=C(Nc1ccc(OC(F)(F)F)cc1)c1cccn(Cc2ccccc2Cl)c1=O,.,.,.,.,.
NC(=O)c1ccc(N=Cc2c(O)n(Cc3ccco3)c(=O)[nH]c2=O)cc1,.,.,.,.,.
Oc1cc2c(cc1O)[C@H]1c3ccccc3CN[C@@H]1CC2,67,.,-87,.,.
CC(=O)OCC[N+](C)(C)C,46!,.,.,.,36
OC(CN1CCC(c2c[nH]c3ccccc23)CC1)C(F)(F)F (centres undefined),.,.,-41,.,.
COC(=O)C1=C(c2cccc(OCc3ccccc3)c2)C[C@@H]2CC[C@H]1N2C(=O)NCc1cccc(OC)c1,.,.,/,.,.
Cc1ccc(OCC(=O)Nc2ccc(Cl)cc2C(=O)c2ccccc2)c(Br)c1,.,.,.,.,.
CC(Cc1ccc(O)cc1)NCC(O)c1cc(O)cc(O)c1 (centres undefined),/,.,-31,/,.
CCOc1ccc(NC(=O)Cn2cc(C(=O)c3ccccc3)c3ccccc32)cc1,.,.,.,.,.
CN1CCc2nc(SCc3ccccc3Br)c(C#N)cc2C1,.,.,-35,.,.
SMILES,D1 ag,TRHR enhancer,D1 antag,D1 PAM,TRHR agonist
COc1ccc(CCn2c(O)c(C=Nc3ccc(F)cc3)c(=O)[nH]c2=O)cc1OC,.,38,.,.,.
N#Cc1cc2c(nc1SCC(=O)Nc1ccc(Cl)c(C(F)(F)F)c1)C1CCN2CC1,.,.,.,.,.
COc1ccc(Cl)cc1NC(=O)CN1C(=O)CN=C(c2ccccc2)c2cc(Cl)ccc21,.,.,.,.,.
CCOc1ccc2nc(NC(=O)c3cccn(Cc4ccc(Cl)cc4)c3=O)sc2c1,.,.,.,.,.
COC(=O)C1=C(c2ccccc2OCc2ccccc2)C[C@@H]2CC[C@H]1N2C(=O)NCCOc1ccc(OC)cc1,.,.,-38,.,.
CCN(CC)c1ccc(N=Cc2c(O)n(CCc3ccc(OC)c(OC)c3)c(=O)[nH]c2=O)cc1,40,.,.,.,.
CC1=NCCc2c1[nH]c1cc(O)ccc21,405,.,.,.,.
CN1C[C@H](CO)C=C2c3cccc4[nH]cc(c34)C[C@H]21,.,.,-76,.,.
O=C(Nc1ccccc1C(F)(F)F)c1cccn(Cc2ccccc2)c1=O,.,.,/,.,.
CCN1C(=O)NC(=O)/C(=C\c2cn(CC(=O)N3CCCCC3C)c3ccccc23)C1=O (centres undefined),.,.,-30,.,.
Cc1ncc(CN2CCCC(C(=O)c3cccc(Cl)c3)C2)s1 (centres undefined),.,.,.,.,.
O=C1CN=C(c2ccccc2Cl)c2cc(Cl)ccc2N1Cc1cccc(Cl)c1,.,.,.,.,.
CC1(C)CC(CCNCc2ccc3c(c2)OCO3)(Cc2ccccc2)CCO1 (centres undefined),61,.,.,.,.
